Test results published in PubChem BioAssay (NCI).
About 83,000 compounds went through this panel and 20% of them were active in at least one assay; those are over-represented in the sample as a whole.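 Method: cells in 96-well plates; compound added at one concentration; 48 h incubation; percent growth measured; values under 10 scored active.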 Values without a mark were called inactive. Activity calls are given as the source filed them.

Experiments:
Test in all cases: NCI-60 one-dose screen, 48 h (100 = growth as untreated, 0 = no growth, -100 = all killed)
Settings in all cases: 10 µM unless noted
[1] = tested on: DU-145 prostate
[2] = tested on: K-562 leukemia
[3] = tested on: MALME-3M melanoma
[4] = tested on: MDA-MB-231 breast
[5] = tested on: RXF 393 renal
[6] = tested on: SF-268 CNS
[7] = tested on: SF-295 CNS
[8] = tested on: SF-539 CNS
[9] = tested on: UACC-257 melanoma
[10] = tested on: M14 melanoma

| Structure (SMILES) | growth [1] | growth [2] | growth [3] | growth [4] | growth [5] | growth [6] | growth [7] | growth [8] | growth [9] | growth [10] |
| --- | --- | --- | --- | --- | --- | --- | --- | --- | --- | --- |
| N#C/C(=C\c1ccc(Cl)cc1)n1nnc2cc(F)c(F)cc21 | 14% | 11.5% | 14.8% | 11.9% | -18.6% (active) | 35.7% | 86% | 3.56% (active) | 27.7% | 11.1% |
| Cn1ccnc1C(=O)/C=C/c1ccc(CC(=O)Nc2ccc(Cl)cc2)cc1 | 6.47% (active) | 7.81% (active) | 87.6% | 7.75% (active) | 17.9% | 7.98% (active) | 1.24% (active) | -35.2% (active) | 85.9% | 67.7% |
| N#C/C(=C\c1ccc([N+](=O)[O-])s1)c1nc2cc(Cl)ccc2s1 | 57.4% | 1.75% (active) | -57.1% (active) | -47.2% (active) | 6.88% (active) | 27.9% | 91.7% | -35% (active) | 55.6% | -78.1% (active) |
| COc1cc(OC)cc(C(=O)C[n+]2cccc3cc[nH]c32)c1 | 115% | 98% | 99.1% | 98.4% | 83.8% | 97% | 101% | 101% | -43.7% (active) | 96.3% |
| O=[N+]([O-])CC(c1ccccc1F)c1c[nH]c2ccccc12 (stereo not given) | 97.2% | 17.9% | 66.9% | 56.5% | 80% | 80.4% | 67.9% | 76.3% | 87.1% | 52.3% |
| O=S(=O)(NCCNc1nccc(-c2c(-c3cccc(O)c3)nc3occn23)n1)c1ccc(Cl)cc1 | 111% | 87.8% | -4.98% (active) | 86.2% | 107% | 103% | 114% | 121% | 46.9% | 35.1% |
| O=C1Nc2cc(-c3cccc([N+](=O)[O-])c3)ccc2/C1=C/c1ccc[nH]1 | 111% | 72.2% | 89% | 39.5% | 82.1% | 97.1% | 99.8% | 93.5% | 107% | 89.8% |
| O=C1c2ccc3c4c(ccc(c24)C(=O)N1CCCNCc1ccccc1F)C(=O)N(CCCNCc1ccccc1F)C3=O | -91.9% (active) | -28.2% (active) | -72.2% (active) | -7.55% (active) | -87.9% (active) | -65.1% (active) | -67.7% (active) | -65.5% (active) | -98.6% (active) | -60.8% (active) |
| COc1cc2c(c(OC)c1OC)CCC(c1cccc(NC(=O)c3cccc(Br)c3)c1)O2 (stereo not given) | 91.9% | 88% | 100% | 92.6% | 87.6% | 87.1% | 92.5% | 97.7% | 81.6% | 90.5% |
| COc1ccc(C(=O)c2cc(C)c(OC)c(C)c2)c(OC)c1NC(C)=O | 4.21% (active) | 15.5% | 58.5% | 20.9% | 10.8% | 37.9% | 13% | -13.7% (active) | 66.1% | -8.33% (active) |
| CCN(CC)c1ccc(/C=N/NC(=O)CSc2nc3ccccc3c(=O)n2CCc2ccc(S(N)(=O)=O)cc2)c(O)c1 | 31% | 7.07% (active) | 44.3% | 26% | 44.1% | 32.5% | 38.6% | 22.7% | 16.7% | 31.1% |
| CCOC(=O)c1cc(C(=O)c2ccc(OC)c(OC)c2)n2ccc(/C=C/c3cc[n+](CC(=O)c4ccc(OC)c(OC)c4)cc3)cc12 | 96.3% | 78.2% | 97.3% | 89.4% | 111% | 99.5% | 102% | 87.3% | 98.7% | 96.9% |
| Cc1cnc(C(=O)Nc2nc3ccc(S(=O)(=O)Nc4ccc(C5(C(F)(F)F)CC5)cc4)cc3[nH]2)cn1 | 1.12% (active) | 10% | 32.2% | 47.2% | -17.4% (active) | 47% | 20.6% | -1.85% (active) | 57.7% | 6.68% (active) |
| COc1cc2c(c(O)c1Br)C(=O)c1c(O)cc(C[C@H](C)O)cc1[C@H]2[C@H]1c2cc(C[C@H](C)O)cc(O)c2C(=O)c2c1cc(OC)c(Br)c2O | 24.5% | 5.05% (active) | -26.8% (active) | -58.1% (active) | 21.1% | 19.4% | -21.4% (active) | -23.8% (active) | -2.79% (active) | 16.5% |
| NC(=NCCCOc1ccc(F)cc1)Nc1ccc(I)cc1 | 63.1% | 27.3% | 74.6% | 51.9% | 94% | 67.7% | 80.8% | 78.8% | 55.8% | 59.6% |
| CC(=O)c1cc2c(N)c(C(=O)Nc3cccc4ccncc34)sc2nc1C | 109% | 82.2% | 101% | 93% | 104% | 98.5% | 85% | 94.1% | 96.2% | 75.8% |
| N#C/C(=C\c1ccc(C(F)(F)F)cc1)c1cc2ccccc2[nH]1 | 105% | 90.3% | 103% | 92.7% | 113% | 99.4% | 99.8% | 107% | 104% | 108% |
| O=C(/C=C/c1ccc[nH]1)c1ccc(-n2ccc(C(F)(F)F)n2)c(F)c1 | 99.8% | 77.4% | 84.6% | 87.1% | 91.1% | 93.6% | 90.2% | 69.7% | 99.7% | 94.3% |
| COC(=O)CNC(=O)[C@]12CCC(C)(C)C[C@H]1C1=CC[C@@H]3[C@@]4(C)Cc5c([nH]c6ccccc56)C(C)(C)[C@@H]4CC[C@@]3(C)[C@]1(C)CC2 | 97.6% | 59.3% | 92.2% | 93.9% | 94.2% | 84.4% | 84.7% | 102% | 78.8% | 104% |
| O=C(c1ccccc1)N1N=C(c2ccc(-n3ccc(C(F)(F)F)n3)c(F)c2)CC1c1ccc[nH]1 (stereo not given) | 111% | 96.5% | 101% | 99.5% | 112% | 104% | 105% | 109% | 95.6% | 107% |
| CCCCCCNC(=O)Oc1ccc(/C(=C(\C)c2ccccc2)c2ccc(OCCCN(C)C)cc2)cc1 | 99.6% | 3.9% (active) | 54% | 82.7% | 75.4% | 79.4% | 93.7% | 79.4% | 86.2% | 40.1% |
| CCc1c(Cl)nc(N)nc1Nc1ccc(C)c(C)c1 | 99.5% | 96.5% | 100% | 97.3% | 93.9% | 97.9% | 93.2% | 100% | 105% | 104% |
| CCOC(=O)c1ccc2c(c1)ncn2-c1ccc(NC(=O)Nc2cccc(C)c2)cc1 | 71.9% | 18% | 96.2% | 52.5% | 84.5% | 95.4% | 57.6% | 49.2% | 94% | 64.5% |
| Cc1ccc(-n2c3c(c(-c4ccccc4)c2-c2ccccc2)C2=NCCN2C=N3)cc1 | 95% | 64.2% | 97.9% | 80.5% | 101% | 96.2% | 99.2% | 95.4% | 104% | 95.7% |
| COC(=O)/C=C1\S/C(=N\NC(=O)c2cc3ccc2/C=C\c2ccc(cc2)/C=C\3)N(c2ccccc2)C1=O | 50.9% | 27% | 78.8% | 32.5% | 5.34% (active) | 72.5% | 62.6% | -22.5% (active) | 69.2% | 53.1% |
| CN(C)c1ccc(Nc2c3ccccc3nc3cc(NC(=O)CCN4CCCC4)ccc23)cc1 | -38.5% (active) | -4.43% (active) | -90.9% (active) | -38.1% (active) | -6.44% (active) | -6.93% (active) | 6.34% (active) | -69% (active) | -52% (active) | -84.9% (active) |
